The source made the active and inactive calls.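 How the source made its calls: active means potency half-inhibition concentration of 75 µM or lower; inconclusive means potency above 75 µM but under 100 µM; inactive means potency of 100 µM or higher.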
The compounds below were run against Ubiquitin carboxyl-terminal hydrolase 7 (Homo sapiens) (UniProt Q93009) (assay: Inhibitors of USP1/UAF1: Hit Validation in USP7 Diubiquiting Gel Assay). Details: USP7 K63 diubiquitin cleavage, SDS-PAGE gel densitometry.
From the text: Deubiquitinating enzymes (DUBs) are a class of enzymes that can cleave isopeptide bond formed between the C-terminal carboxylate of ubiquitin and a lysine side-chain amino group on the target protein. Among them, ubiquitin specific proteases (USPs) constitute the largest DUB family. Human USPs are emerging as promising targets for pharmacological intervention because of their connection to a number of human diseases, including prostate, colon and breast cancer (1, 2), pediatric acute lymphoblastic leukemia (3), and familial cylindromatosis (4). The advantage of inhibiting USPs lies in the potential specificity of therapeutic intervention that can lead to better efficacy and reduce nonspecific side effects. In a collaboration between the University of Delaware and the NIH Chemical Genomics Center, a high-throughput screen assay was developed to screen for USP1/UAF1 inhibitors. This miniaturized assay has a fluorescent read-out and is used to screen the NIH Molecular Libraries Small Molecule Repository (MLSMR) in order to identify a small molecule that inhibits USP1. Follow-up assays have also been developed to further test the hits from the primary screen. This assay validates the hits identified from the primary screen using a USP7 diubiquiting gel assay. NIH Chemical Genomics Center [NCGC] NIH Molecular Libraries Probe Centers Network [MLPCN] MLPCN Grant: DA030552-01 Assay Submitter (PI): Zhihao Zhuang, University of Delaware 1. Priolo, C., et al. (2006) The isopeptidase USP2a protects human prostate cancer from apoptosis. Cancer Res 66, 8625-8632 2. Popov, N., et al. (2007) The ubiquitin-specific protease USP28 is required for MYC stability. Nat Cell Biol 9, 765-774 3. […]
The inhibition assay contains 5 nM USP7, 2 microM K63 linked diubiquitin, and inhibitors at varied concentrations (0.08 microM - 114 microM). […] The intensity of the individual diubiquitin and monoubiquitin band was quantified using Quantity One 4.3.1 (Biorad, Hercules, CA). The percentage of the conversion was determined and used to calculate the reaction rate. […]

Sequence of Ubiquitin carboxyl-terminal hydrolase 7 (Homo sapiens) (Q93009 whole entry, looked up): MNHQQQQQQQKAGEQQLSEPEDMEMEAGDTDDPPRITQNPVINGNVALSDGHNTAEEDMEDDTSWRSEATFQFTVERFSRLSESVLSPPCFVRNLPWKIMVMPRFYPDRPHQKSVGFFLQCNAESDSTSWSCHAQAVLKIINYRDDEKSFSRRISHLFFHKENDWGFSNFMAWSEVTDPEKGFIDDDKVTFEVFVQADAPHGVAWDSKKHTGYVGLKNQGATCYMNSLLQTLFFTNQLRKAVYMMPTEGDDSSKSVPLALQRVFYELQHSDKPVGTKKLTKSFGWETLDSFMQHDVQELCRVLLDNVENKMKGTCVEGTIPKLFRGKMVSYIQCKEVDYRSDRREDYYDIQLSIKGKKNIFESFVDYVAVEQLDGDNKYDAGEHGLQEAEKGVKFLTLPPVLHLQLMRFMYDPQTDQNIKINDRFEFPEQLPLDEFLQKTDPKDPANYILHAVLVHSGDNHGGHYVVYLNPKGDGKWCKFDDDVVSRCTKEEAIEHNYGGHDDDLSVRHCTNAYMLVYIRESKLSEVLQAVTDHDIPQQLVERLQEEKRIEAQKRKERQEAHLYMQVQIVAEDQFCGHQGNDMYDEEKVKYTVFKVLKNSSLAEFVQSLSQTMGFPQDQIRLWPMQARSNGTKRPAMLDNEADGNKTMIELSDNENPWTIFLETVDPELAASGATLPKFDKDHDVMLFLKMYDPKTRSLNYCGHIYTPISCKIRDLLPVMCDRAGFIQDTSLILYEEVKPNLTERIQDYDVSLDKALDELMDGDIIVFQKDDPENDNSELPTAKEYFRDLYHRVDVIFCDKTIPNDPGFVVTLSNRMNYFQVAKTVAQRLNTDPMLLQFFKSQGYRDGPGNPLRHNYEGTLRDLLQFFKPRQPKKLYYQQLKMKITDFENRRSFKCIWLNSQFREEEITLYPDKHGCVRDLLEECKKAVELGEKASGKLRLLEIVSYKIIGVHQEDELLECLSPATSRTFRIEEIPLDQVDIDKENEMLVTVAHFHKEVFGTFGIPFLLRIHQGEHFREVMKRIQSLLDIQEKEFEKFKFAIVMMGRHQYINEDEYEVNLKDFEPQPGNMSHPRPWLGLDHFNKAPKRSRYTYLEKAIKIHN

Structure (SMILES) | Potency
Cc1ccccc1-c1nc(NCc2cccs2)c2ccccc2n1 | 19.4 µM (active)
FC(F)(F)c1ccccc1-c1nc(NCc2cccs2)c2ccccc2n1 | 37.8 µM (active)
Cc1cccc(CNc2ccnc(-c3ccccc3C(F)(F)F)n2)c1 | 20.9 µM (active)

Reference: PubChem BioAssay AID624341 (National Center for Advancing Translational Sciences (NCATS), 2012)
